Shown are actives, neighbours in structure and some others; about 12% of the full set was active somewhere.
Insulin prom up – MIN6 insulin promoter up-regulation. MIN6 insulin promoter-GFP reporter, high-content imaging; stronger effect = higher value. 0.3% of 190,000 active. z-score at 5 µM;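 active means z-score above 3 at 5 µM with at least 500 cells counted in the well; inconclusive means wells under 500 cells, flagged as cytotoxic or low count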
WT yeast gro inh – growth inhibition of WT yeast, mitochondrial fusion screen | 2.1% of 190,000 active | inhibition, % at 10 µM | mitochondrial fusion phenotypic screen, WT strain; in the data active means inhibition above about 58%; tested in S. cerevisiae
L major viab – inhibitors of Leishmania major promastigote growth. 9% of 200,000 active. inhibition, % at 10 µM. Leishmania major promastigotes, resazurin fluorescence viability. AID 1063; in the data active means inhibition above about 50%;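 further: promastigotes grown with compound for 44 hours at 28 °C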
Cl transport mod – modulates chloride dependent transport by human KCC2; Q9H2X9; KCC2 cells, thallium flux FluoZin-2 fluorescence; B-score of Tl+ flux slope (higher = more flux/activation; lower = inhibition) at 10 µM; 2.2% of 190,000 active; AID 1456;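 active means thallium flux slope and its plate-corrected score both differing from the plate sample mean at a set confidence after two filtering rounds, in either direction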;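 further: slope of fluorescence scaled to starting intensity during 10 to 20 s after thallium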
Insulin prom inh – TRM-6 insulin promoter activity inhibition; inhibition, % at 2 µM; 0.9% of 130,000 active; TRM-6 cells (human fetal islet line), insulin promoter-eGFP reporter, imaging; reporter expression induced with tamoxifen;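 active means inhibition above the mean plus 3 SD, with well images judged a real hit on visual review, cut at about 60% in these data, passing the limit was not always enough; inconclusive means inhibition over the cutoff but images rejected on review; inactive means inhibition not above the cutoff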
ROMK primary – modulates human ROMK potassium channel activity | 2% of 130,000 active | B-score at 10 µM | Tet-inducible ROMK, thallium flux fluorescence; actives lie on both sides | P48048 | AID 1918;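 active means signal ratio slope over the read window, or its plate-corrected B-score, at least 3 SD from the plate mean, either direction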;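 further: B-score of the F/F0 ratio slope over 7 to 12 s after thallium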
Numbers without * were called inactive.

Cc1ccc(C(=O)Nc2ccc(-n3ccnc3P(=O)(O)c3ccccc3)cc2)cc1 was read as Insulin prom up 1, WT yeast gro inh 2, L major viab -11, Cl transport mod -1, Insulin prom inh 0 and ROMK primary -0.11.
For CC(=O)NC1CC2CCCC(C1)N2 (configuration not stated) the results were Insulin prom up 0.74, WT yeast gro inh -10, L major viab -3, Cl transport mod 0.97 and ROMK primary 0.0079.
For CN(C)CCOC(=O)c1cn(Cc2ccccc2)c2ccccc12 the results were Insulin prom up -0.05, WT yeast gro inh -29, L major viab 100* and ROMK primary -3.1.
CCc1cc2c(s1)NC(=O)CN=C2c1cccs1 was read as Insulin prom up 0.75, WT yeast gro inh 17, L major viab -1, Cl transport mod -0.0041 and Insulin prom inh 22.
For CC1(C)C2CC=C(CN3CCOCC3)C1C2 (configuration not stated) the results were Insulin prom up -0.1, WT yeast gro inh 13, L major viab 64*, Cl transport mod -0.011 and Insulin prom inh 48.
`O=c1[nH]c(=O)n(Cc2ccc(F)cc2)c(O)c1C=NCCCn1ccnc1` gave WT yeast gro inh 42, L major viab -3, Cl transport mod -0.61, Insulin prom inh 0 and ROMK primary -0.2.
Screening NC(=S)N/N=C/c1coc2ccccc2c1=O returned Insulin prom up 0.05, WT yeast gro inh 13, L major viab -8 and Cl transport mod -1.8.
Screening O=[N+]([O-])c1ccc(N2CCNCC2)cc1N1CCCCC1 returned Insulin prom up -1.1, WT yeast gro inh 13, L major viab 76*, Cl transport mod 0.016 and ROMK primary -0.56.
Screening CCC(=O)N1N=C2C3CCN(CC3)C2C1c1ccc(C)cc1 (configuration not stated) returned Insulin prom up 0.7, WT yeast gro inh 11, L major viab -2, Cl transport mod 1.1, Insulin prom inh 22 and ROMK primary 0.92.
Screening CSc1ccccc1C(=O)C1CCCN(Cc2cccc(C)n2)C1 (configuration not stated) returned Insulin prom up -0.19, WT yeast gro inh 3, L major viab 23, Cl transport mod -2.9 and ROMK primary -0.087.
Screening COc1cc(-n2c(=S)[nH]c3ccccc3c2=O)c(Cl)cc1Cl returned WT yeast gro inh -17, L major viab 5 and Insulin prom inh 18.
Screening Cc1cc(/C=C2/C(=O)NC(=O)N(C)C2=O)c(C)n1-c1ccccc1 returned Insulin prom up -0.07, WT yeast gro inh -5, L major viab -3, Cl transport mod 1 and ROMK primary -0.027.
CC(=NCCCN1CCOCC1)c1c(O)n(Cc2ccccc2)c(=O)[nH]c1=O was read as Insulin prom up 0.03, WT yeast gro inh 6, L major viab 90* and Cl transport mod 0.63.
Screening O=C(c1cccc(Cl)c1)C1CCCN(Cc2ccon2)C1 (configuration not stated) returned WT yeast gro inh -14, L major viab -3, Insulin prom inh -45 and ROMK primary -0.94.
`Cc1cccc(N2C(=O)/C(=C/c3ccc(N4CCN(C)CC4)o3)C(=O)NC2=S)c1C` gave Insulin prom up 2.5, WT yeast gro inh 1, L major viab -5, Cl transport mod inactive and Insulin prom inh -73.
CCC(=O)N1CC(=O)Nc2ccc(Br)cc2C1c1ccccc1 (configuration not stated) was read as Insulin prom up 0.55, WT yeast gro inh -12, L major viab 0, Cl transport mod 0.45 and Insulin prom inh -50.
For Cc1c2ccncc2c(C)c2c1[nH]c1ccccc12 the results were WT yeast gro inh 66*, L major viab 100*, Cl transport mod 3 and Insulin prom inh -355.
CCOC(=O)CC1=C(C(=O)OCC)C2(C(=O)N1CC(=O)OC)C(C#N)=C(N)Oc1ccccc12 (configuration not stated) was read as WT yeast gro inh 66*, L major viab -4 and Insulin prom inh -54.
Screening CC(C)CCNC(=O)c1cc(C(=O)c2cc(Br)ccc2O)cn(CCC(C)C)c1=O returned Insulin prom up 0.13, WT yeast gro inh -8, L major viab 83*, Cl transport mod 0.23, Insulin prom inh 8 and ROMK primary 0.03.
`CN(C)C(=O)Oc1ccc(OCc2nc3ccccc3[nH]2)cc1` gave Insulin prom up 0.12, WT yeast gro inh 58, L major viab -12, Cl transport mod 1.2 and ROMK primary -0.19.
For Nc1c(C(=O)NCCN2CCOCC2)c2nc3ccccc3nc2n1Cc1ccco1 the results were Insulin prom up -0.77, WT yeast gro inh 10, L major viab 18 and Cl transport mod -0.38.
Screening O=C1CN(C(=O)CN2CCCCC2)C(c2ccccc2)c2cc(Br)ccc2N1 (configuration not stated) returned Insulin prom up -0.25, WT yeast gro inh 16, L major viab 98*, Cl transport mod -0.22 and Insulin prom inh -47.
For COCCNC(=O)c1c(N)n(Cc2ccco2)c2nc3ccccc3nc12 the results were Insulin prom up -0.6, WT yeast gro inh -5, L major viab 55*, Cl transport mod -0.049 and Insulin prom inh -57.
Screening COc1cc(/C=N/NP(=S)(c2ccccc2)c2ccccc2)ccc1O returned Insulin prom up -0.38, WT yeast gro inh 18, L major viab 81*, Insulin prom inh -37 and ROMK primary 1.1.
For CC(C)Oc1cc(-n2c(=S)[nH]c3ccccc3c2=O)c(Cl)cc1Cl the results were WT yeast gro inh 60*, L major viab 5 and Insulin prom inh 10.
`CC(NCc1ccc(Cl)cc1Cl)C(O)c1ccccc1` (configuration not stated) gave Insulin prom up -0.58, WT yeast gro inh 4 and L major viab 64*.
CC(C)NC(=O)c1ccc(N2CC3CC(C2)c2cccc(=O)n2C3)c([N+](=O)[O-])c1 (configuration not stated) was read as WT yeast gro inh 7, L major viab -4, Cl transport mod -0.37, Insulin prom inh 0 and ROMK primary 0.73.
CCc1ccccc1N1C(=O)/C(=C/c2ccc(N3CCN(C)CC3)o2)C(=O)NC1=S was read as Insulin prom up 3.4*, WT yeast gro inh 10, L major viab 12, Cl transport mod inactive and Insulin prom inh -60.
`Cc1cc(N)n(C2CCN(C)CC2)n1` gave Insulin prom up 0.16, WT yeast gro inh -11, L major viab -2, Cl transport mod -0.005 and Insulin prom inh 15.
`c1ccc(C2OCCN3CCCCC23)cc1` (configuration not stated) gave Insulin prom up 0.26, WT yeast gro inh -2, L major viab 2, Cl transport mod 0.75, Insulin prom inh -214 and ROMK primary -0.34.
